The source of these data is PubChem BioAssay (NCATS).

Test [1] can be described thus: ZIKV-mCherry secondary qHTS for Zika virus inhibitors (AID 1347158). Note: top concentration of the series differs between compounds. The text has this: Assay Submitters (PI): Avindra Nath, Ph.D., National Institute of Neurological Disorders and Stroke (NINDS), Bethesda, MD Radhakrishnan Padmanabhan, Ph.D., Georgetown University (GU), Washington D.C. Zika Virus causes congenital defects, including microcephaly and is associated with Guillain-Barre syndrome, eningoencephalitis and myelitis in infected adult. […] Using a target-based approach, we hope to establish a screening paradigm to uncover novel, cell-active NS2B-NS3 protease (Zika Virus) specific inhibitors from NCATS' collection of small molecules using qHTS. […] Four assay panel was created to identify potential Zika Virus inhibitors. […]
384 well ZIKV-mCherry Assay: We have developed a new orthogonal imaging assay in 384-well plate format, which uses recombinant virus ZIKV-mCherry in Vero cells. […] The TIFFs were quantitated using the canned Multi Target Analysis protocol (GE Investigator Workstation software v3.7.2). […] A recombinant Zika viral infection was monitored in the Cy5 channel (cells) using a 2 microm collar dilation from the nuclear bitmap. mCherry objects with an average nuclear RFU intensity above 450 (3 stdev above mean negative control wells) were considered "mcherry positive" and data was analyzed by percent infection rate.
(Quantitative high-throughput screening tests each substance at several concentrations.)

The target in test [2] is N-terminal Xaa-Pro-Lys N-methyltransferase 1 (Homo sapiens) (UniProt Q9BV86). As to the kind of experiment: qHTS Assay for Inhibitors of N-terminal methyltransferase 1 (NTMT1): LOPAC validation of the NTMT1 SAHH-coupled ThioGlo3 Assay (AID 1347143).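 Note: SAH from peptide methylation measured as thiol fluorescence via SAHH coupling and ThioGlo3; nearly all actives have a fitted effect of over 70% in size.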 Note: potency is the fitted concentration of half-maximal effect. The method in brief: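 Inhibition of NTMT1 methylation of peptide SPKRIA is followed by converting SAH with SAHH and labelling the released thiol with ThioGlo3. Plates are read at 340/450nm before and 30 min after reagent addition, both at room temperature.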
N-terminal Xaa-Pro-Lys N-methyltransferase 1 (Homo sapiens), sequence (Q9BV86 whole entry, looked up): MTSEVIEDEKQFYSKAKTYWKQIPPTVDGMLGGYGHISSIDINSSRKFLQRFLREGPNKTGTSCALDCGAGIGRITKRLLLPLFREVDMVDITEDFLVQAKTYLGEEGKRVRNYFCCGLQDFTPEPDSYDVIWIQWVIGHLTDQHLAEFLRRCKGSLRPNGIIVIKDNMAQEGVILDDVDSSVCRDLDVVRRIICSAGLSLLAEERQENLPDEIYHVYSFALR

In test [3] the test system is Zika virus NS2B-NS3 protease (unlinked). In words: Optimization of GU AMC qHTS for Zika virus inhibitors: Unlinked NS2B-NS3 protease assay (AID 1347151). Note: nearly all actives have a fitted effect of over 80% in size. Note: potency is the fitted concentration of half-maximal effect. The method in brief: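 In this qHTS, compounds acted on 25 nM unlinked Zika NS2B–NS3 in pH 8.0 Tris/Tween buffer. Cleavage of an AMC peptide ran 15 min at room temperature, to about 20% conversion.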
Test [4] deals with Zika virus NS2B-NS3 protease. As to the kind of experiment: Primary screen GU AMC qHTS for Zika virus inhibitors (AID 1347154). Note: nearly all actives have a fitted effect of over 70% in size. Note: potency is the fitted concentration of half-maximal effect. In outline: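 Fluorogenic AMC-substrate cleavage by noncovalent NS2B-NS3 protease complex (25 nM, pH 8.0 Tris buffer with Tween 20) followed for 15 minutes at room temperature (~20% conversion). Percent inhibition from ex340/em450 signal change, fitted by 4-parameter Hill equation.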

Another test addresses Furin (Homo sapiens) (UniProt P09958). In words: Furin counterscreen qHTS for Zika virus inhibitors (AID 1347149).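 Note: purified recombinant full-length human furin enzyme at 5 nM; fluorescence gain from furin cutting a BOC-RVRR-AMC peptide substrate over 15 min; top concentration of the series differs between compounds; nearly all actives have a fitted effect of over 70% in size.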 In outline: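 Fluorogenic cleavage of BOC-RVRR-AMC (2 microM final, Km ~15 µM) was monitored (ex 340, em 450 nm) at 37C after 15 min RT preincubation of 5 nM furin with compounds in HEPES pH 7.0 buffer with CaCl2 and Triton X-100. Percent inhibition was fitted to a 4-parameter Hill curve.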
For orientation: A counterscreen serves to expose hits that act by an unwanted route or on another target.

Test [5] deals with Zika virus NS2B-NS3 protease (linked construct). As to the kind of experiment: Confirmatory screen NINDS AMC qHTS for Zika virus inhibitors (AID 1347152).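 Note: AMC fluorescence gain from cleaved Bz-Nle-KRR-AMC substrate over 15 min; top concentration of the series differs between compounds; nearly all actives have a fitted effect of over 70% in size.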 In outline:
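Concentration-response confirmation used the NINDS linked protease (NS2B hydrophilic domain joined to NS3 protease domain), 1 nM, with a 15-min compound preincubation. Substrate, Nle-KRR-AMC at 10 microM, was read by UV fluorescence before and after 15 min.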

The test system of test [6] is Zika virus NS2B-NS3 protease (unlinked complex). As to the kind of experiment: Confirmatory screen GU AMC qHTS for Zika virus inhibitors (AID 1347153). Note: nearly all actives have a fitted effect of over 70% in size. The method in brief: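 Unlinked enzyme 25 nM, Tris pH 8.0/0.01% Tween 20; cpd 15 min RT, dark; + AMC substrate 10 µM (Km 18.3 µM); 340/450 nm read at t0 and 15 min; % inhibition → 4-param fit.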

Values joined by “and” are separate entries in the source; they are usually repeats but may differ in a detail not shown here. Equal entries are not always repeated. Inconclusive results are not listed. Active and inactive are the calls of the source. Calls come from the whole dose curve; as a rule, active = well fitted curve in the direction sought with a large enough effect; inconclusive = small, poorly fitted or top-dose-only effect, or another doubt; inactive = no such curve, though single readings can be large; an effect the other way counts as inactive or inconclusive.

Furin (Homo sapiens), sequence (P09958 whole entry, looked up): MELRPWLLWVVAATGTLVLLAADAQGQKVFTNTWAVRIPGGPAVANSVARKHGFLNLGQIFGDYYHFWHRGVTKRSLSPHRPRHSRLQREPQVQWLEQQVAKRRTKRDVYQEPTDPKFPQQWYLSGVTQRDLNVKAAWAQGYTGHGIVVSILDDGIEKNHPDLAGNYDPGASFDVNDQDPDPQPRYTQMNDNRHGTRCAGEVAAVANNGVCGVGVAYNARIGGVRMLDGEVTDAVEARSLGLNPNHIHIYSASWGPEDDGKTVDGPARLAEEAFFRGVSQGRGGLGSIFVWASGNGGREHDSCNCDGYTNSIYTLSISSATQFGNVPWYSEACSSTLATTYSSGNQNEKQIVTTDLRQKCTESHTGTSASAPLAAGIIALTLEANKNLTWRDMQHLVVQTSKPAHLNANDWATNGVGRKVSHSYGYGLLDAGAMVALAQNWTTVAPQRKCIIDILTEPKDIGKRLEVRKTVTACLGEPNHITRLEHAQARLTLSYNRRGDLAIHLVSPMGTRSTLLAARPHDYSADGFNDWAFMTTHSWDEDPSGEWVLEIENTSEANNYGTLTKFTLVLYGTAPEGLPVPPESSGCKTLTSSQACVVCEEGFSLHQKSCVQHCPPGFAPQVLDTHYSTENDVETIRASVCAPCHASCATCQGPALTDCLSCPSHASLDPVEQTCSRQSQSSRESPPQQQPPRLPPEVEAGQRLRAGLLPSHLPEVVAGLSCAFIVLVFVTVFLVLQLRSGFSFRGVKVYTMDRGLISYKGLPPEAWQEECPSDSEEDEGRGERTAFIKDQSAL

As for `O=c1c(O)c(-c2ccc(O)c(O)c2)oc2cc(O)cc(O)c12`, the compound was classed as inactive in test [1].
Turning to `CC[N+](CC)(CC)CCOc1cccc(OCC[N+](CC)(CC)CC)c1OCC[N+](CC)(CC)CC`, the Potency in test [2] is 44.7 µM (active). For the same compound, the Potency result in test [3] and in test [4] was “inactive” each time.
Consider `CC(C(=O)O)c1cccc(C(=O)c2ccccc2)c1` (stereo not given), for which the Potency result in test [2], in test [3] and in test [4] was “inactive” throughout.
With `Cc1cc(C(C)(C)C)cc(C)c1CC1=NCCN1`, the Potency entry in test [2], in test [3] and in test [4] was “inactive” in each case.
For the compound `CCOC(=O)c1ncn2c1CN(C)C(=O)c1cc(F)ccc1-2`, the Potency result in test [2], in test [3] and in test [4] was “inactive” each time.
With `CC(C)(Oc1ccc(C2CC2(Cl)Cl)cc1)C(=O)O` (stereo not given), the Potency entry in test [2], in test [3] and in test [4] was “inactive” each time.
As for `CN(C)CCOC(c1ccccc1)c1ccccc1`, the Potency entry in test [2], in test [3] and in test [4] was “inactive” in each case.
Take `Cn1c(=O)c2c(ncn2C)n(C)c1=O`: the Potency entry in test [2], in test [3] and in test [4] was “inactive” each time.
With `CN(C)c1nc(N(C)C)nc(N(C)C)n1`, the Potency result in test [2], in test [3] and in test [4] was “inactive” each time.
`CN(CCOc1ccc(NS(C)(=O)=O)cc1)CCc1ccc(NS(C)(=O)=O)cc1`: the Potency entry in test [2], in test [3] and in test [4] was “inactive” each time.
In the case of `COc1nc(C)nc(Cl)c1NC1=NCCN1`, the Potency result in test [2], in test [3] and in test [4] was “inactive” in each case.
With `CN1C2CCC1CC(OC(=O)C(CO)c1ccccc1)C2` (stereo not given), the Potency result in test [2], in test [3] and in test [4] was “inactive” each time.
For the compound `COc1ccc2c(c1)c(CC(=O)O)c(C)n2C(=O)c1ccc(Cl)cc1`, the Potency result in test [2], in test [3] and in test [4] was “inactive” throughout.
Turning to `O=C(CCCN1CCC(O)(c2ccc(Cl)cc2)CC1)c1ccc(F)cc1`, the Potency entry in test [2], in test [3] and in test [4] was “inactive” throughout.
Take `NCCS(=O)(=O)O`: the Potency entry in test [2], in test [3] and in test [4] was “inactive” each time.
As for `COc1cc2nc(N3CCN(C(=O)C4COc5ccccc5O4)CC3)nc(N)c2cc1OC` (stereo not given), the Potency in test [2] is 56.2 µM (active); in test [3], 26.7 µM (active); in test [4], 9.07 µM (active) and 24.1 µM (active).
With `CC(C)NCC(O)COc1ccc(CCOCC2CC2)cc1` (stereo not given), the Potency result in test [2], in test [3] and in test [4] was “inactive” in each case.
As for `CCC1(C)CC(=O)NC1=O` (stereo not given), the Potency result in test [2], in test [3] and in test [4] was “inactive” each time.
In the case of `Cn1cnc2c1c(=O)[nH]c(=O)n2C`, the Potency result in test [2], in test [3] and in test [4] was “inactive” each time.
Consider `CN(C)CCC=C1c2ccccc2C=Cc2ccccc21`, for which the Potency entry in test [2], in test [3] and in test [4] was “inactive” each time.
For `COc1cc2nc(N(C)CCCNC(=O)C3CCCO3)nc(N)c2cc1OC` (stereo not given), the Potency in test [2] is 39.8 µM (active); in test [3], 26.7 µM (active); in test [4], 8.09 µM (active) and 21.5 µM (active).
As for `Nc1nnc(-c2cccc(Cl)c2Cl)c(N)n1`, the Potency result in test [2], in test [3] and in test [4] was “inactive” in each case.
In the case of `OCCN1CCN(CCCN2c3ccccc3Sc3ccc(C(F)(F)F)cc32)CC1`, the Potency in test [2] is 44.7 µM (active). Also, the Potency entry in test [3] and in test [4] was “inactive” throughout.
As for `NCCc1cnc[nH]1`, the Potency entry in test [2], in test [3] and in test [4] was “inactive” throughout.
Regarding `NC(=O)OCC(COC(N)=O)c1ccccc1`, the Potency result in test [2], in test [3] and in test [4] was “inactive” throughout.
For the compound `COc1ccc(C2CNC(=O)C2)cc1OC1CCCC1` (stereo not given), the Potency entry in test [2], in test [3] and in test [4] was “inactive” in each case.
Turning to `Nc1nc2c(ncn2COC(CO)CO)c(=O)[nH]1`, the Potency entry in test [2], in test [3] and in test [4] was “inactive” each time.
On to `O=c1[nH]cc(F)c(=O)[nH]1`, for which the Potency entry in test [2], in test [3] and in test [4] was “inactive” each time.
On to `CC12CC3CC(C)(C1)CC(N)(C3)C2`, for which the Potency result in test [2], in test [3] and in test [4] was “inactive” in each case.
Consider `CCOC(=O)C(C)(C)Oc1ccc(Cl)cc1`, for which the Potency entry in test [2], in test [3] and in test [4] was “inactive” in each case.
Consider `NS(=O)(=O)c1cc2c(cc1Cl)NCNS2(=O)=O`, for which the Potency result in test [2], in test [3] and in test [4] was “inactive” throughout.
As to `O=C1N(c2ccccc2)c2ccccc2C1(Cc1ccncc1)Cc1ccncc1`, the Potency entry in test [2], in test [3] and in test [4] was “inactive” in each case.
Turning to `NCCCCCC(=O)O`, the Potency entry in test [2], in test [3] and in test [4] was “inactive” each time.
On to `CCc1cccc2c3c([nH]c12)C(CC)(CC(=O)O)OCC3` (stereo not given), for which the Potency result in test [2], in test [3] and in test [4] was “inactive” each time.
In the case of `CN(C)C(=O)C(CCN1CCC(O)(c2ccc(Cl)cc2)CC1)(c1ccccc1)c1ccccc1`, the Potency result in test [2], in test [3] and in test [4] was “inactive” each time.
Consider `O=C(c1ccc(F)cc1)C1CCN(CCn2c(=O)[nH]c3ccccc3c2=O)CC1`, for which the Potency result (with Furin (Homo sapiens); in test [5]; in test [6]; in test [4]) was “inactive” each time.
As to `C[C@](N)(Cc1ccc(O)c(O)c1)C(=O)O`, the Potency entry in test [3] is “inactive”.
On to `Nc1c2c(nc3ccccc13)CCCC2`, for which, in test [4], the Potency result was “inactive”.
On to `C[C@H]1c2cccc(O)c2C(O)=C2C(=O)[C@]3(O)C(O)=C(C(N)=O)C(=O)[C@@H](N(C)C)[C@@H]3[C@@H](O)[C@@H]21`, for which the Potency entry (in the test with Furin (Homo sapiens); in test [3]; in test [5]; in test [6]) was “inactive” each time.
On to `CCCNCC(O)COc1ccccc1C(=O)CCc1ccccc1` (stereo not given), for which the Potency entry in test [3] and in test [4] was “inactive” in each case.
Turning to `Cn1c(=O)c2[nH]cnc2n(C)c1=O`, the Potency entry in test [2], in test [3] and in test [4] was “inactive” each time.
`O=C(c1ccc(OCCN2CCCCC2)cc1)c1c(-c2ccc(O)cc2)sc2cc(O)ccc12`: the Potency result in test [3] and in test [4] was “inactive” throughout.
